Screening data from PubChem.
Rows were chosen to be rich in hits. Some 2.3% of all compounds tested hit in one or more screens of this group.
Bim-Mcl-1: disrupts Bim peptide binding to human Mcl-1 | Q07820 | Bead-based flow cytometry, Bim peptide-Mcl-1 binding | inhibition, % at 10 µM | 190,000 tested, 0.1% active; in the data active = inhibition above about 40%
Target sequence (Q07820 whole entry, looked up): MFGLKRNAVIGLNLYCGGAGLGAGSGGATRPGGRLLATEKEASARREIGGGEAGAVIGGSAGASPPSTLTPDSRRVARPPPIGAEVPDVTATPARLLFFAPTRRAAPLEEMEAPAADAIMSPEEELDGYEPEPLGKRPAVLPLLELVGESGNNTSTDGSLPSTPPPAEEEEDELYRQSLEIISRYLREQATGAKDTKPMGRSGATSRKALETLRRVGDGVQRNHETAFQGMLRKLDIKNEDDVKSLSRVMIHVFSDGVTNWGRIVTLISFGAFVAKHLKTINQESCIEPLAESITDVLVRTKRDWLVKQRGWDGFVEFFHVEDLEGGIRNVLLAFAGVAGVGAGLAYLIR
Mcl1-Bid inh: disrupts binding of human Mcl-1 to Bid peptide | inhibition, % at 21.7 µM | TR-FRET Mcl-1/Bid-Dy647 peptide binding, 1536-well | 220,000 tested, 0.97% active;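 active = compounds that cut the binding signal by more than half at the single screening dose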;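 note: His-tagged Mcl-1 with europium anti-His antibody binding Bid BH3 peptide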
BCLXL inh: Bcl-xL (human) inhibition; Q07817; GST-Bcl-xL / FITC-Bim BH3 peptide fluorescence polarization; inhibition, % at 10.9 µM; 320,000 tested, 0.7% active;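 active = inhibition above the mean of all tested compounds plus 3 SD, cutoff set per campaign, cut at about 30% in these data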;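 note: inhibitors lower millipolarization by displacing the labeled peptide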
Target sequence (Q07817 whole entry, looked up): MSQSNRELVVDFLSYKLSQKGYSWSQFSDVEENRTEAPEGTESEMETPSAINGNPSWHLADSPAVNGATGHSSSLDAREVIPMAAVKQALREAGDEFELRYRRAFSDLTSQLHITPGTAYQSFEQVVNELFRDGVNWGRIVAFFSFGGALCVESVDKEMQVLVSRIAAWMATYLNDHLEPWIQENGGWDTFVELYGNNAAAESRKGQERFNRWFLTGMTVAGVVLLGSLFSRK
Mcl1 Noxa PPI: disrupts binding of human Mcl-1 to Noxa peptide. AID 1022. inhibition, % at 21.7 µM. 220,000 tested, 1.5% active. TR-FRET Mcl-1/Noxa peptide binding, 2 h;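 active = compounds that cut the protein-peptide binding signal by more than 50% relative to plate controls in a single-dose test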;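 note: His-tagged Mcl-1 with rhodamine Noxa BH3 peptide and terbium anti-His antibody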
GLD-1 TGE inh: GLD-1-TGE RNA interaction inhibition (C. elegans); Q17339; purified GLD-1 + fluorescein TGE RNA, fluorescence polarization; inhibition, % at 5.96 µM; 320,000 tested, 0.44% active; AID 2280;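 active = percent inhibition above a per-plate cutoff, the plate mean of test compounds plus 3 SD, cut at about 30% in these data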
MCL1-BIM inh: inhibitors of human MCL1 binding to BIM-BH3 peptide; Q07820; GST-MCL1 / FITC-Bim-BH3 fluorescence polarization; inhibition, % at 10.9 µM; 320,000 tested, 0.68% active; AID 2057;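 active = inhibition above the mean inhibition of all tested compounds plus 3 SD, set per campaign, cut at about 40% in these data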;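 note: higher means more loss of mP so more displacement of Bim peptide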
Bcl-xL conf: Bcl-xL (human) inhibition, MCL1 counter-screen confirmation | inhibition, % at 10.9 µM | 1,700 tested, 54% active | AID 2166 | shares compounds with MCL1-BIM inh | GST-Bcl-xL / FITC-Bim BH3 peptide FP binding;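 active = inhibition above a cutoff equal to the mean inhibition of all tested compounds plus 3 SD, cut at about 30% in these data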
MCL1 inh confirm: MCL1-BIM-BH3 interaction inhibition, confirmation; GST-MCL1 / FITC-Bim-BH3 fluorescence polarization; 1,700 tested, 61% active; inhibition, % at 10.9 µM; shares compounds with MCL1-BIM inh;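 active = inhibition above the average of all tested compounds plus 3 SD, cut at about 40% in these data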
Numbers stand for hits; – = inactive; · = no result given; + = active, no number.

SMILES	Bim-Mcl-1	Mcl1-Bid inh	BCLXL inh	Mcl1 Noxa PPI	GLD-1 TGE inh	MCL1-BIM inh	Bcl-xL conf	MCL1 inh confirm
CC(/C=C1\SC(=S)N(c2ccc(C(=O)O)cc2)C1=O)=C\c1ccccc1	·	–	–	84	–	48	–	–
O=C(Nc1ccc([N+](=O)[O-])cc1)c1ccc(S(=O)(=O)N2CCCC2)cc1	·	·	–	·	–	58	–	–
O=C(O)Cc1c[nH]c2cccc(O)c12	–	–	–	81	–	45	–	–
CCSc1ccccc1C(=O)NC1CCCCC1	–	–	–	–	–	–	·	·
CCCCC1(C)OC(=O)C(=Cc2ccc(-c3ccc(Cl)c(C(=O)O)c3)o2)C(=O)O1 (stereo not drawn)	·	–	–	–	–	–	·	·
O=C(O)c1c2c(nc3ccccc13)/C(=C/c1ccc(O)cc1)CC2	–	–	36	55	–	54	34	54
COc1cccc(/C=C2\SC(=O)NC2=O)c1OCc1ccc(C(=O)O)cc1	–	–	–	–	–	–	·	·
O=C(c1cccc(C(=O)N2CCN(c3ncccn3)CC2)c1)N1CCN(c2ncccn2)CC1	–	–	–	–	–	–	·	·
C=C(C)CNC(=S)N/N=C/c1ccc(NC(C)=O)cc1	–	–	–	–	–	–	·	·
COC(=O)c1cc(C(=O)c2cc(F)ccc2O)cn2c(=O)c3c(C)c(C)sc3nc12	·	–	–	–	–	–	·	·
Cc1ccc(S(=O)(=O)NC(C)C(=O)OCC(=O)N(C)c2ccccc2)cc1 (stereo not drawn)	·	·	–	·	–	–	·	·
CCCCC1=CC2=C(c3ccco3)C(=O)C(C)(OC(=O)c3ccc(OC)cc3)C(=O)C2=CN1CCN1CCOCC1 (stereo not drawn)	·	–	72	–	41	93	–	–
CC(C)N=c1cc2n(-c3ccc(Cl)cc3)c3ccccc3nc-2cc1Nc1ccc(Cl)cc1	·	·	78	·	–	118	+	+
CCOc1ccc2nc3cc(NCc4ccc(OC)cc4)ccc3c(N)c2c1	·	·	184	·	–	+	139	166
Cc1ccc(-c2c3c([nH]c(=S)c2C#N)CCCC3)o1	–	–	–	74	–	43	–	–
O=C(CC1Nc2ccccc2NC1=O)c1ccccc1 (stereo not drawn)	–	–	–	–	–	46	–	–
Cc1ccc(Sc2cc(C(=O)NCCCN(C)C)c3ccccc3n2)cc1	·	·	78.0	·	68.6	86.1	–	–
COc1ccc(CCNc2ncnc3cc(OC)c(OC)cc23)cc1OC	–	–	·	–	·	·	·	·
COC(=O)c1cc(S(=O)(=O)Nc2ccc(C)cn2)c[nH]1	·	·	–	·	–	–	·	·
CN1C(=O)/C(=C/c2ccc(-c3ccccc3[N+](=O)[O-])o2)SC1=Nc1ccc(Cl)c(C(=O)O)c1	47	–	44	108	–	74	–	–
O=C(CCN1C(=O)C2CC=C(Cl)CC2C1=O)N1CCCCC1 (stereo not drawn)	–	–	54	–	58	56	56	66
CCCOc1ccc(-c2c(C(=O)N/N=C(\C)c3cccnc3)nnn2-c2nonc2N)cc1	·	·	–	·	–	–	·	·
CCOC(=O)C1=C(CSc2nc3c(cc2C#N)CN(C)CC3)OC(N)=C(C#N)C1c1ccncc1 (stereo not drawn)	–	–	114	–	61	143	108	119
NC(=O)c1ccccc1NC(=O)CN1CCN(Cc2ccc(Cl)cc2Cl)CC1	·	·	–	·	–	–	·	·
Fc1ccccc1-c1nc2ccccc2[nH]1	–	–	–	–	–	–	·	·
SMILES	Bim-Mcl-1	Mcl1-Bid inh	BCLXL inh	Mcl1 Noxa PPI	GLD-1 TGE inh	MCL1-BIM inh	Bcl-xL conf	MCL1 inh confirm
COc1ccccc1C(=O)OCc1c(-c2ccccc2)ncc2ccccc12	·	·	·	·	–	·	·	·
O=C(Cn1nnc(-c2ccccc2)n1)N/N=C/c1cccc([N+](=O)[O-])c1O	–	–	–	–	–	46	47	87
CCCCC1=CC2=CC(=O)C(C)(OC(=O)c3ccc(Cl)nc3)C(=O)C2=CO1 (stereo not drawn)	·	·	52	·	68	66	48	65
CC1=Nc2ccccc2/C1=C\c1nc(-c2ccc(C(F)(F)F)cc2)oc1O	–	–	60	–	–	58	100	126
CN1CCN(C2=C(Cl)C(=O)N(CCc3ccccc3)C2=O)CC1	–	–	51	–	–	54	–	–
Cc1ccc(S(=O)(=O)N[C@@H](C)C(=O)OCC(=O)N2c3ccccc3NC(=O)C2(C)C)cc1	·	·	–	·	–	–	·	·
O=C(COC(=O)c1ccc(S(=O)(=O)N2CCCCC2)cc1)Nc1ccccc1	·	·	–	·	–	–	·	·
COC(=O)CCCC1=CC2=CC(=O)C(C)(OC(=O)c3ccco3)C(=O)C2=CO1 (stereo not drawn)	·	·	67	·	73	88	75	110
CCC(C)C(NC(N)=O)C(=O)Nc1ccc(C(=O)OC)cc1 (stereo not drawn)	–	–	–	–	–	–	·	·
CCc1nnc(NC(=O)c2ccc(Cl)nc2)s1	–	–	–	–	–	–	·	·
COc1ccc(S(=O)(=O)N2CCN(C(=O)C3COc4ccccc4O3)CC2)cc1 (stereo not drawn)	·	·	–	·	–	89	–	90
CC(C)(C)NCC(O)COc1ccccc1C(=O)CCc1ccccc1 (stereo not drawn)	–	–	–	–	–	–	·	·
C=CCNS(=O)(=O)c1cccc2cc(C(=O)O)c(O)cc12	–	–	–	–	–	97	–	–
Cc1ccc(S(=O)(=O)N(C)CC(=O)N2CCCCCC2)cc1	·	·	–	·	–	–	·	·
COc1cc2c(cc1NC(=O)CSc1ccccc1)oc1ccccc12	–	–	–	–	–	–	·	·
O=C(Cc1ccc(Cl)cc1)Nc1ccc(N2CCCC2)cc1	–	–	–	–	–	–	·	·
COc1ccc(CCNC(=O)c2ccc(OC)c(OC)c2)cc1OC	·	·	–	·	–	–	·	·
O=C1S/C(=C\c2ccc(O)c([N+](=O)[O-])c2)C(=O)N1c1ccccc1Cl	–	–	–	–	–	–	·	·
Nc1ccc(C(=O)N/N=C\c2cc(N=Nc3cccc4ccccc34)ccc2O)cc1	–	65	–	·	–	66	–	72
CCOc1cccc(NC(=O)C2CC(=O)N(C)C(=Nc3cccc(F)c3)S2)c1 (stereo not drawn)	–	–	–	–	–	42	–	–
CCCCC1=CC2=C(c3ccco3)C(=O)C(C)(OC(=O)c3ccc(OC)cc3)C(=O)C2=CN1C1CCCC1 (stereo not drawn)	·	·	112	·	92	135	64	79
Cc1ccc(C(=O)NCC(=O)NCC(=O)OCC(=O)c2ccc(Br)cc2)cc1	–	–	–	–	–	54.0	–	–
